Hit rate of the full screen: of about 150,000 compounds, about 540 (0.36%) showed an effect of 50% or more. Only a selection was taken, and strong results are over-represented in it overall.
system: Plasmodium falciparum; experiment: Primary screen in NF54 nanoGlo assay, in single point, at 2uM, 72h; a lower Z score goes with more inhibition; assay type: functional, Erythrocyte; details: timepoint 72 hour

Compound | % Inhibition [%] | Z score
Cc1nc2cc(NC(=O)c3ccccn3)ccc2o1 | 11 | -1.99
COC1CCCCC1NC(=O)Nc1cccc(-c2ncc(C)o2)c1 (centres undefined) | -3 | 0.66
Cc1ccc(S(=O)(=O)Nc2cc3nc4ccccc4nc3n2CCc2ccccc2)cc1 | 100 | -10.64
COc1ccnc(NCCCNc2nccc(OC)n2)n1 | -4 | 0.53
CN1CCC(n2ncc3[nH]c(-c4ccc(C(F)(F)F)cc4)nc32)CC1 | 97 | -17.43
Cc1ccnc(Nc2ccc(N3CCNCC3)nn2)c1 | 56 | -6.55
Cc1ccsc1C(=O)NCCNc1ncccn1 | -7 | 0.93
COc1c(C)cnc(Cn2cnc(N)n2)c1C | 8 | -0.99
CNC(=O)[C@@H]1C[C@@H](NCc2ccc(C(F)(F)F)cc2)CN1CC(c1ccccc1)c1ccccc1 | 2 | -0.22
COc1cccc(OC)c1-c1cncc(C(=O)NCC2CC2)c1 | -9 | 1.48
Cn1c(=O)c2c(-c3ccc(Cl)cc3)n(-c3cccc4cccc(N)c34)cc2n(C)c1=O | 96 | -11.21
c1cc(-c2nc3cc4ccccc4cc3[nH]2)nc(-c2nc3cc4ccccc4cc3[nH]2)c1 | 100 | -18.05
COc1ccc2[nH]c3c(c2c1)CCN(C(=O)c1ccc(C)c(C)c1)[C@H]3COCc1ccccc1 | 0 | 0.02
COc1ccnc(CN2CCC[C@H](c3nc(-c4ccccc4)c[nH]3)C2)c1OC | 69 | -7.6
CCOc1c(Br)cc(Cl)cc1NCC(=O)NC(=O)NCC(C)C | -7 | 1.36
CCCCNC(=O)N1CC[C@H](c2ccn[nH]2)C1 | -16 | 1.68
COc1c2c(cc3c1[C@H](CC(=O)Cc1ccccc1)[N+](C)(C)CC3)OCO2 | -1 | 0.08
COc1ccc(OC)c([C@H]2N(Cc3ccc(F)cc3)CCCN2Cc2ccccc2Cl)c1 | -3 | 0.37
Cc1ccccc1C(=O)N(Cc1cccc(F)c1)c1ccc(CC(=O)NCCN2CCCCC2)cc1 | 58 | -4.25
CCn1cncc1CNC1CCN(c2ccc3c(c2)CCC3)CC1 | -14 | 1.42
O=C(NC[C@H]1CCCN1c1ccccc1)c1ccccc1Br | -13 | 2.53
O=C(Cn1nnc2ccccc21)N(Cc1cccnc1)C1(C(=O)Nc2ccc(N3CCOCC3)cc2)CCCCC1 | 2 | -0.25
N#Cc1nc2c(S(=O)(=O)c3ccccc3)c(N)n(Cc3ccc(Cl)cc3)c2nc1C#N | -16 | 2.57
COCC1(CNC(=O)c2ccc(-c3ccncc3C)cc2)CCC1 | 8 | -1
CC(C)(C)c1ccc(=O)n(CC2CN(c3cnsn3)C2)n1 | -16 | 2.38
CC1=NO[C@H](C(=O)NCC2(Cn3ccnc3C)CC2)C1 | -4 | 0.75

Compound | % Inhibition [%] | Z score
O=c1c2cnc(N3CCc4ccccc4C3)nc2ccn1-c1ccc(Cl)c(Cl)c1 | -8 | 1.01
CCOCCC1CCN(C(=O)c2cccc(-n3cccn3)n2)CC1 | -15 | 1.43
COc1ccccc1N1CCN(C(=O)c2nnn(-c3ccccc3Cl)c2-c2cccnc2)CC1 | 50 | -6.51
COc1ccccc1-n1c(=O)[nH]c2nc(NCc3cccnc3)ncc2c1=O | 1 | -0.13
Cc1oc(-c2ccc(C(=O)NCCN(C)C)cc2)nc1CN1CCc2ccccc21 | -14 | 1.84
Cc1cccc2[nH]c(COCC(=O)NC[C@H]3CCCN(C)C3)nc12 | 14 | -1.8
COc1ccc(NC(=O)CN2C(=O)[C@H]3CCCC3=Nc3ccccc32)cc1 | 1 | -0.17
N#CC(c1nc2ccccc2s1)c1nc2ccccc2s1 | 60 | 0.46
N#C[C@@H](C(=O)NCc1ccccc1)c1nc2ccccc2s1 | -2 | 0.39
c1ccc(C2(c3ccccc3)O[C@@H](c3cccnc3)Nc3ccccc32)cc1 | -4 | 0.54
COc1ccc2c(c1)C1(CC1)CN(C(=O)Nc1ccnnc1C)C2 | -11 | 2.25
CS(=O)(=O)N1C[C@H]2CC[C@@H](C1)N(CC(=O)N1CCc3ccccc31)C2 | -9 | 1.92
NC(=O)Cc1ccc(Cl)cc1Cl | -10 | 1.37
CCc1ccc(NC(=O)[C@H](C)N2CCC(NS(=O)(=O)c3cccs3)CC2)cc1 | 76 | -7.11
CC(C)[C@@H](C(=O)NCc1cccc(C(F)(F)F)c1)N1CCCS1(=O)=O | -4 | 0.83
O=C(NCc1ccccc1)c1[nH]cnc1C(=O)N1CCCCC1 | 11 | -1.23
COC(=O)c1cn(Cc2cccnc2)cc2c(O)nnc1-2 | 0 | -0.02
CN1CCN(C2(CNc3ccnc4ccccc34)CCCC2)CC1 | 99 | -9.07
O=C(Nc1cccc2cccnc12)c1cscn1 | 9 | -1.21
COC[C@H]1CCCN1S(=O)(=O)N1CCC(c2cc[nH]n2)CC1 | -7 | 0.81
O=C(c1csnn1)N1CCc2[nH]nc(-c3ccccc3F)c2C1 | -7 | 1.02
COc1cc(C)c2[nH]c3c(c(=O)c2c1)CN(CC(=O)Nc1ccc(F)c(C)c1)CC3 | 43 | -1.61
COc1cc2c(cc1-c1nccn1Cc1noc(C(C)C)n1)OCO2 | 5 | -0.45
Cc1ccc(C(N)=O)c(NCC2(N3CCN(C)CC3)CCCC2)n1 | -17 | 1.6
Clc1cnn(CCN2CCc3onc(-c4cccc5ccccc45)c3C2)c1 | -5 | 0.7
Cc1cc(NC(=O)c2ccccn2)n(-c2nc3ccccc3o2)n1 | 89 | -10.15

Reference: ChEMBL document CHEMBL4888484, “Replenishing the malaria drug discovery pipeline: Screening and hit evaluation of the MMV Hit Generation Library 1 (HGL1) against asexual blood stage Plasmodium falciparum ,using a nano luciferase reporter read-out” (2022)
